Screening results deposited in PubChem BioAssay by Center for Chemical Genomics, University of Michigan.
CDC25B-CDK2 inh: primary biochemical HTRF screen for blockers of M-phase inducer phosphatase 2 binding to CDK2/cyclin A; z-score (no concentration beside the values); 94,000 compounds, 0.72% hits; AID 1259370, 2018; HTRF CDC25B-CDK2/CyclinA binding, anti-His/anti-Flag; active compounds read high; in the data active means z-score above about 3.2
TAR Tat displ: TAR RNA-Tat peptide displacers, HIV-1, primary screen, biochemical, FRET, FAM/TAMRA-labeled Tat; HIV-1 TAR RNA, Tat peptide displacement FRET; active compounds read high; z-score (concentration not given with the values); 100,000 compounds, 0.6% hits; active means z-score of 3 or more in at least 2 runs
Hits are given with their value; . = inactive; / = no result given; ! = not active in a repeat. Rows were chosen to be rich in hits. Some 0.86% of all compounds tested hit in one or more screens of this group.

SMILES	CDC25B-CDK2 inh	TAR Tat displ
CCOC(=O)CN1C(C(=O)c2ccccc2)=C(OC(=O)c2ccco2)c2ccccc2S1(=O)=O	.	.
c1coc(C2Oc3ccccc3C3CC(c4cccs4)=NN32)c1 (stereo unspecified)	.	/
Cn1c(=O)c2c(nc(Sc3ccc(NC(=O)c4ccco4)cc3)n2C)n(C)c1=O	.	.
Cc1cccc(NC(=O)CCc2nnc3ccc(NCc4ccco4)nn23)n1	/	.
O=c1oc(Cc2ccccc2)nc2scc(-c3ccccc3)c12	.	.
Cc1cccc(CNc2nc(N(C)C)nc3c2cnn3C)c1	/	.
O=c1c2cc3c(cc2nc2sc(Nc4cccc(Cl)c4)nn12)OCO3	.	.
N#Cc1cnc(-c2cnccn2)nc1N	.	/
Cc1cc(=O)c2c(O)c3c(O)cc(O)c4c5c(O)cc(O)c6c(O)c7c(=O)cc(C)c8c1c2c(c34)c(c65)c78	/	7.8
O=c1c(-c2ccccc2)c(C(F)(F)F)oc2c(CN3CCCC3)c(O)ccc12	15.3	.
CCCNC(=O)C1CCCN1c1nnc(N2CCCC2=O)s1 (stereo unspecified)	.	.
CN1C(C(=O)Nc2sc3c(c2C(N)=O)CCCC3)=CC(c2ccco2)=NS1(=O)=O	.	.
COc1ccc(-c2cc(C3CCN(c4nc(N)c5cc(OC)c(OC)cc5n4)CC3)[nH]n2)cc1OC	19.8	/
CCOc1ccc2c(c1)NC(c1cccs1)=NC(c1cccs1)=N2	.	.
Cn1nc(-c2ccccc2F)c2cc(C(=O)Nc3cc(F)ccc3F)sc21	.	/
CC1CC(=O)Nc2cc(S(=O)(=O)Nc3cccc(Cl)c3)ccc2S1 (stereo unspecified)	/	.
Cc1sc2ncn(CC(=O)N3CCOCC3)c(=O)c2c1S(=O)(=O)N1CCOCC1	.	.
COc1ccc(-c2c(N)n[nH]c2C)cc1OC	.	.
CS(=O)(=O)N1CCN(CCCc2ccccc2)CC1	.	.
O=C1Nc2ccc(S(=O)(=O)NCc3ccccc3)cc2C1=O	/	6.2
CN(C)c1ccc(C2Nc3cccc4cccc(c34)N2)cc1	.	.
C=C(C)C(CCC=C(C)C)C12C[C@@H](CC=C(C)C)C(C)(C)C(CC=C(C)C)(C(=O)/C(=C(/O)c3ccc(O)c(O)c3)C1=O)C2=O (stereo partly specified)	/	8.27
CCCCN(C)C(=O)Cn1ncc2c([nH]c3ccccc32)c1=O	/	.
Cc1ccc(N2CSC3=C(C#N)C(c4cccs4)CC(=O)N3C2)cc1 (stereo unspecified)	4.1	.
Cc1cc(C)c2c(=O)[nH]c(SCC(=O)c3ccc(O)c(O)c3)nc2n1	.	30
SMILES	CDC25B-CDK2 inh	TAR Tat displ
CCc1ccc(C2Nc3cccc4cccc(c34)N2)cc1	.	34.9
Cc1[nH]n2c(=O)cc(CSc3nnnn3-c3ccccc3)nc2c1-c1ccc(Cl)cc1	.	23.5
COc1ccc(CNS(=O)(=O)c2cc(-c3cnc(C4CC4)o3)ccc2C)cc1	/	.
O=c1cc(CSc2ccc(Cl)cc2)[nH]n1-c1ccccc1	.	.
Cc1sc2ncn(CC(=O)N3CCCCCC3)c(=O)c2c1S(=O)(=O)N1CCN(C)CC1	19.2	/
Cc1ccc(C2CC(=O)N3CN(c4ccc(N(C)C)cc4)CSC3=C2C#N)cc1 (stereo unspecified)	6.7	.
COC(=O)C1CCN(C(c2ccco2)c2sc3nc(C)nn3c2O)CC1 (stereo unspecified)	.	/
COc1ccc(OC)c(C2=NOC(C(=O)N3CCOCC3)C2)c1 (stereo unspecified)	.	.
Cc1onc(-c2c(Cl)cccc2Cl)c1NC(=O)NNc1ccccn1	9.54	/
O=c1cc(CSc2nnc(-c3cccs3)o2)nc2sc(C3CCCCC3)nn12	.	.
COc1cccc(C[C@H]2NC[C@H](O)[C@H]2OC(C)=O)c1	/	3.82
O=C(CCc1nnc2ccc(N3CCOCC3)nn12)NCC1CCN(C2CCCC2)C1 (stereo unspecified)	/	.
CCOC(=O)N/N=C(\C)c1ccc([N+](=O)[O-])cc1	.	/
CCCn1c2ccccc2c2nnc(SC(CC)C(=O)Nc3cc(C)on3)nc21 (stereo unspecified)	17	.
CCC(=O)OCCn1c(=O)c2cc3c(=O)n(CCOC(=O)CC)c(=O)c3cc2c1=O	.	/
Cc1ccc(-c2cc3c4c(C)n(Cc5ccccc5)c(C)c4c(C)nn3c2)o1	.	.
COc1ccc(C2CC(=O)N3CN(c4ccc(N(C)C)cc4)CSC3=C2C#N)cc1 (stereo unspecified)	5.5	.
Cc1c(C(=O)CC#N)sc2ccc(Cl)cc12	.	/
CCOc1cc(C2C3=C(CCCC3=O)N(C)C3=C2C(=O)CCC3)cc(Cl)c1O	.	.
O=C(NC1CCCC1)C1CCN(c2nnc(N3CCCC3=O)s2)CC1	.	.
Cc1cc(C)cc(N2C(=O)C3NN=C(C(=O)OCc4ccccc4)C3C2=O)c1 (stereo unspecified)	.	.
Cc1ccc2c(c1)-c1onc(C(=O)N3C(C)CCCC3C)c1CO2 (stereo unspecified)	/	.
CCCCN1C(=O)/C(=C2\SC(N3CCCCC3)=NC2=O)c2ccccc21	.	/
COCCCN1CCn2c(nc3cc(NC(=O)NC4CCCCC4)ccc32)C1	.	.
CC(C)(C)c1ccc(N/C=C(\C#N)C(=O)c2ccsc2)cc1	13	/
SMILES	CDC25B-CDK2 inh	TAR Tat displ
Oc1ccc2ncccc2c1C(Nc1ccccn1)c1ccc(Cl)cc1 (stereo unspecified)	.	.
O=C(Nc1nn2c(-c3ccco3)nnc2s1)c1ccco1	.	22
CS(=O)(=O)c1csc(C(=O)Nc2cccc(Cl)c2)c1Cl	.	/
CCN(CC)CCOc1ccc2c(c1)C(=O)c1cc(OCCN(CC)CC)ccc1-2	/	.
Cc1nc(N2CCOCC2)c2c(C(=O)N3CCN(c4ccccc4)CC3)c(C)oc2n1	/	.
COc1ccc(-c2nc3c(c(=O)[nH]2)Cc2cc(Br)cc(OC)c2O3)cc1OC	.	12.7
COCCN1CCn2c(nc3cc(Nc4nnc(C)c5ccccc45)ccc32)C1	14	.
Cc1ccccc1CN1c2ccccc2S(=O)(=O)c2ccccc21	/	.
O=c1cc(-c2ccccc2)oc2cc(O)c(O)cc12	/	29
COc1ccc(N2C(=O)c3cccnc3C2Nc2cc(Cl)ccc2OC)cc1 (stereo unspecified)	/	.
CCOC(=O)NNC(=S)Nc1cccc(C)c1	.	/
COCCCNC(=O)c1cn2c3c(ccc(Cl)c3c1=O)OC(C)C2 (stereo unspecified)	/	.
CC1CCN(c2nccn(-c3cccc(Cl)c3)c2=O)CC1	/	.
O=C1c2ccccc2S(=O)(=O)N1CC(O)COc1ccccc1 (stereo unspecified)	.	/
COC(=O)C1CC(=O)N(c2ccc(Oc3ccccc3)cc2)C1 (stereo unspecified)	.	/
CC1=C(C(=O)OC(C)C)C(c2cccc(O)c2)n2ncnc2N1 (stereo unspecified)	.	.
COc1ccccc1C1Nc2cccc3cccc(c23)N1	.	.
CCN(CC)C(=O)CSc1nnc(-c2ccc(Br)cc2)o1	.	.
COc1ccc(/C=C/C(=O)O)cc1OC	/	.
Cc1cc(C)c(C#N)c(SCCC(=O)Nc2nc(-c3ccccc3)ns2)n1	.	.
O=c1cc(-c2cccnc2)nc2cc(-c3ccco3)[nH]n12	19	/
